# Results taken from PubChem BioAssay (EPA / NIEHS).
# Some compounds were tested as several samples or in several runs, with calls that do not always agree. Activity calls are given as the source filed them. The calls were made as follows: active = hit-call score of the fitted dose curve at least 0.9, where 1 is the maximum; inactive = score below 0.9.
# Molecular target: Hepatocyte nuclear factor 6 (Homo sapiens) (UniProt Q9UBC0)
# Test: ATG_HNF6_CIS: Attagene CIS-FACTORIAL HepG2 Assay for human Hepatocyte Nuclear Factor 6 (HNF6) (AID 2282952)
# Details: HepG2 Attagene cis-factorial HNF6 reporter transcription; actives raise or lower the signal
# Method: ATG_CIS is a cell-based, multiplexed-readout assay that uses HepG2, a human liver cell line, with measurements taken at 24 hours after chemical dosing in a 24-well plate.ATG_HNF6_CIS is one of 52 assay component(s) measured or calculated from the ATG_CIS assay. It is designed to make measurements of mRNA induction, a form of inducible reporter, as detected with fluorescence intensity signals by Reverse transcription polymerase chain reaction (RT-PCR) and Capillary electrophoresis technology.Data from the assay component ATG_HNF6_CIS was analyzed into 1 assay endpoint. This assay endpoint, ATG_HNF6_CIS, was analyzed with bidirectional fitting relative to DMSO as the negative control and baseline of activity. Using a type of inducible reporter, measures of mRNA for gain or loss-of-signal activity can be used to understand the reporter gene at the transcription factor-level as they relate to the gene ONECUT1. Furthermore, this assay endpoint can be referred to as a primary readout, because this assay has produced multiple assay endpoints where this one serves a reporter gene function. To generalize the intended target to other relatable targets, this assay endpoint is annotated to the dna binding intended target family, where the subfamily is homeobox protein.
# Human liver HepG2 cells are transiently transfected with multiple reporter transcription units (MRTUs) in 6-well plates using FuGene 6 reagent (Roche; 3 ml FuGene/1 mg DNA). The MRTU constructs are regulated by a cis-regulating element (promoter). […] A major difference between the CIS and TRANS system is that in CIS activities of endogenous TFs are measured, whereas the TRANS assay evaluates changes in activities of exogenous, chimeric NR-Gal4 proteins. […] At the end of 24 hour incubation, total RNA was isolated using TriZol reagent (Invitrogen). The isolated RNA is then reverse-transcribed using oligo(dT) primer and Mo-MLV reverse transcriptase (Invitrogen) with DNAse I (Ambion) treatment for 30 min. The one-tenth of the produced cDNA was amplified by PCR using Taq DNA polymerase (Invitrogen) and two reporter sequence-specific primers. The PCR products were fluorescently labeled by primer extension with 6-arboxyfluorescein (6-FAM) 5'-labeled reporter sequence-specific primer (2 min at 95 C, 20 s at 68 C and 10 min at 72 C) and these products were digested with 5U of HpaI (New England Biolabs) for 2h at 37 C. The fragments were purified using Qiaquick PCR columns (Qiagen), analyzed on an ABI 3130xL genetic analyzer (Applied Biosystems) with peak positions identified by using a set of X-rhodamine (ROX)-labeled MapMarker1000 molecular weight standards (BioVentures). The raw capillary electrophoresis data was processed using Attagraph software (Attagene).
# Sequence of Hepatocyte nuclear factor 6 (Homo sapiens) (Q9UBC0 whole entry, looked up): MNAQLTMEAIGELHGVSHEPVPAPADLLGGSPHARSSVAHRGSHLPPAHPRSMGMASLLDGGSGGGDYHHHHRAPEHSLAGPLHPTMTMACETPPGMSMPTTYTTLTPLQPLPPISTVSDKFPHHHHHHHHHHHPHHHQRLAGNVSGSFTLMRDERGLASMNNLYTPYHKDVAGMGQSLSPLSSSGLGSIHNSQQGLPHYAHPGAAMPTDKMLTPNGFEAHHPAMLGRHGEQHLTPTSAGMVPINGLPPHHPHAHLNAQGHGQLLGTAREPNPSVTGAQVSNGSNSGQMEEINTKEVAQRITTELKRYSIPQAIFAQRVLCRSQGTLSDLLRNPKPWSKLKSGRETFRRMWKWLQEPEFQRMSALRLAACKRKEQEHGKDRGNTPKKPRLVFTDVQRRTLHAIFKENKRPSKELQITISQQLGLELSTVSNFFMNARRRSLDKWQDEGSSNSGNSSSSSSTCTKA
Structure (SMILES),outcome,AC50
CCCCCCCCOC(=O)CCCCCCCCC(=O)OCCCCCCCC,inactive,–
O=C(O)c1ccccc1C(c1ccc(O)cc1)c1ccc(O)cc1,inactive,–
COc1cc(CCC(=O)CC(=O)CCc2ccc(O)c(OC)c2)ccc1O,inactive,–
CCCCC(CC)COC(=O)CCCCC(=O)OCc1ccccc1 (stereo not given),inactive,–
CCCCCCCCC(=O)O,inactive,–
CCCOc1sc(C(=O)N2CCC(c3cc(CN)ccc3F)CC2)c(C)c1Br,inactive,–
CC(C)(C)c1ccc(O)c(C(C)(C)C)c1,inactive,–
Cc1oc(-c2ccccc2)nc1CCOc1ccc(C[C@H](Nc2ccccc2C(=O)c2ccccc2)C(=O)O)cc1,inactive,–
COCC(C)O (stereo not given),inactive,–
CC(=O)CC(C)(C)O,inactive,–
Cc1cc(C)c(O)c(C)c1,inactive,–
CCCCCCCC(=O)O,inactive,–
OC1CCC(C2CCCCC2)CC1 (stereo not given),inactive,154 µM (active)
CCCCC[C@H](O)CC(=O)CCc1ccc(O)c(OC)c1,inactive,–
Cc1cc(CCN2CCN(c3nsc4ccccc34)CC2)cc2c1NC(=O)CC2(C)C,inactive,–
CC(C)(C)c1cc(C(C)(C)C)c(O)c(C(C)(C)C)c1,inactive,–
O=C(OCCOCCOC(=O)c1ccccc1)c1ccccc1,inactive,–
C[C@@H]1C[C@H]2[C@@H]3CCC4=CC(=O)C=C[C@]4(C)[C@@]3(F)[C@@H](O)C[C@]2(C)[C@@]1(O)C(=O)COP(=O)(O)O,inactive,–
CC(O)CO (stereo not given),inactive,–

Structure (SMILES),outcome,AC50
CCCCC(CC)COC(=O)CCCCC(=O)OCC(CC)CCCC (stereo not given),inactive,–
CC(O)C(=O)O (stereo not given),inactive,–
CCOC(=O)CC(O)(CC(=O)OCC)C(=O)OCC,inactive,–
Oc1cccc(O)c1,inactive,–
COc1ccc([N+](=O)[O-])cc1N,inactive,–
NC(=O)N(O)[C@@H]1C=C[C@H](Oc2cccc(Oc3ccc(F)cc3)c2)C1,inactive,–
CC#C[C@]1(O)CC[C@H]2[C@@H]3CCC4=CC(=O)CCC4=C3[C@@H](c3ccc(N(C)C)cc3)C[C@@]21C,inactive,–
CN(C)C=O,inactive,–
CC(C)(C)CC(C)(C)c1ccc(O)c(-n2nc3ccccc3n2)c1,inactive,–
FC(F)(I)C(F)(F)C(F)(F)C(F)(F)C(F)(F)C(F)(F)I,inactive,–
c1ccc2c(c1)ccc1ccccc12,inactive,–
CCCCCCCCCCCCCCCS(=O)(=O)Oc1ccccc1,inactive,–
CN1CCN(c2ccccc2/C=C2\SCCN(c3ccc(Cl)c(Cl)c3)C2=O)CC1,inactive,–
CC[C@H](C)[C@@H](C(=O)O)n1sc2ccccc2c1=O,inactive,–
CCCCCCC(=O)O,inactive,–
O=C(/C=C/c1ccc(O)cc1)CC(=O)/C=C/c1ccc(O)cc1,inactive,–
O=c1c(-c2ccc(O)cc2)coc2cc(O)ccc12,inactive,–
c1ccc2c(c1)Cc1ccccc1-2,inactive,–
OCCC(F)(F)C(F)(F)C(F)(F)C(F)(F)C(F)(F)C(F)(F)C(F)(F)C(F)(F)F,inactive,171 µM (active)
